Measured values from the OligoGym collection.

What follows are sequences tested against OCA2 (assay: pooled miR-30 sensor sort-seq; sequence = guide strand). Conditions: shRNA.
Note: reference of the scale not given here.

Row | Sequence | sensor-assay potency score (higher = more potent)
1 | TTGAGCACCTCACACAACCTTA | -0.642
2 | TTTGTGAAGATCACTTCTGCAA | 0.623
3 | TTTGTTCTCCAACATATTCTAT | -1.25
4 | TTCAGTTCAACAATCTCACTGG | 0.691
5 | TTGTTCTCCAACATATTCTATT | -1.21
6 | TAGCAGGTATCTTCGCTCCCAG | -0.952
7 | TTTTCTTCTTCAAACAGTGGGG | -0.306
8 | TAACACATCCCAACAGTGCAGG | -0.397
9 | TTGTCTTGGATCAAGGTTGAGC | -0.397
10 | TTATAAAGCTTTCTGTTCCAGT | -0.265
11 | AACAGTGCAGGACACAACCATC | -1.7

The sequences below were run against OCLM in the same assay as above. Conditions: shRNA.

Row | Sequence | sensor-assay potency score (higher = more potent)
12 | TTAAATAGAAGAGTATACTAAT | -0.462
13 | ACTAATGTGTCTGCTAAGGTAA | -1.12
14 | TACTAATGTGTCTGCTAAGGTA | -0.482
15 | TTTAAATAGAAGAGTATACTAA | -0.591
16 | ATAGAAGAGTATACTAATGTGT | -0.144
17 | TATACTAATGTGTCTGCTAAGG | -1.53
18 | TAGAAGAGTATACTAATGTGTC | -0.0959
19 | AAAGAATACCAGGATAGCCATA | -1.76
20 | AAGAGTATACTAATGTGTCTGC | 0.0499
21 | TAATACCACTCTTATAAAGGAT | -0.68
22 | AATACCACTCTTATAAAGGATT | -1.36
23 | TCTGCTAAGGTAAATCTTTAAC | -1.77
